Structures are written as SMILES. Activity calls are given as the source filed them. How the calls were made is not given here.

A word on the inhibition: it is the drop in the measured response relative to a control, in per cent.

For this assay, the target named is Pantothenate synthetase (Mycobacterium tuberculosis (strain ATCC 25618 / H37Rv)) (UniProt P9WIL5). In words: Coupled enzyme confirmation of inhibitors against recombinant Mtb PanC (AID 375).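 Further: 0% = full reaction with vehicle and 100% = no enzyme background.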 Particulars: coupled enzyme assay; at 10 µM, stronger effect = higher value.
Chain of Pantothenate synthetase (Mycobacterium tuberculosis (strain ATCC 25618 / H37Rv)) (P9WIL5 whole entry, looked up): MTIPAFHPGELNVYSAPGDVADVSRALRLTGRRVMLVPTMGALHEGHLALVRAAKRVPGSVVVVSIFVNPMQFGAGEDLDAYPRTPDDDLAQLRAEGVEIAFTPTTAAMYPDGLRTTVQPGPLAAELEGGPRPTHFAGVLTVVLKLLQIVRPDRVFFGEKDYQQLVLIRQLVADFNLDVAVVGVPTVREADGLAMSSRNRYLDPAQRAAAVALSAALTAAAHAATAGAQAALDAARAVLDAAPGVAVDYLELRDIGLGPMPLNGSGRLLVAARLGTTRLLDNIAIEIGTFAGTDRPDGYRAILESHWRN
Consider `c1ccc(SCc2nc3ccccc3[nH]2)nc1`, for which the inhibition was 4% (inactive).
As to `COc1ccc(C)cc1-n1nnnc1SC/C(O)=C(\C#N)c1nc2ccccc2[nH]1`, the inhibition was 4% (inactive).
As for `CCOC(=O)c1[nH]c2ccccc2c1NC(=O)c1ccco1`, the figure is 0% (inactive).
Consider `CN1CCN(c2nc3c(c(=O)[nH]c(=O)n3C)n2CCOc2ccccc2)CC1`, for which the inhibition was 0% (inactive).
As for `COCCSc1ccccc1C(=O)Nc1cc(C)on1`, the figure is 5% (inactive); as for `COc1ccc(-c2c(C(F)(F)F)oc3c(CN4CCN(C)CC4)c(O)ccc3c2=O)cc1`, 4% (inactive); as for `COc1ccc2cnn(-c3ccccc3C)c(=O)c2c1OC`, 3% (inactive).
In the case of `C=CCn1c(COc2ccccc2)nnc1SCC(=O)C(C)(C)C`, the inhibition is 0% (inactive).
The figure for `CCOC(=O)c1ccc(Oc2nc(SC)nc(N(C)C)n2)cc1` is 1% (inactive); for `Cc1cc(C)c(C#N)c(SCC(=O)Nc2ccc(S(=O)(=O)Nc3onc(C)c3C)cc2)n1` it is 0% (inactive); for `O=c1[nH]c2sc3c(c2c2nncn12)CCCC3` it is 0% (inactive).
As for `O=C(Cn1ncc2c(=O)oc3ccccc3c21)NCCCN1CCCC1=O`, the figure is 0% (inactive); as for `CCN1CCN(C(=O)c2ccc3c(=O)n(C4CCCC4)c(=S)[nH]c3c2)CC1`, 0% (inactive); as for `COc1cccc(C2CC(c3ccc(F)cc3)Nc3nc(N)nn32)c1` (centres undefined), 0% (inactive).
With `CCn1cc(C(=O)O)c(=O)c2cc(F)c(N3CCN(C(=O)Nc4ccccc4)CC3)cc21`, the inhibition is 1% (inactive).
As for `COc1ccc(S(=O)(=O)Nc2ccc3c(c2)OCO3)cc1Cl`, the figure is 5% (inactive); as for `O=C(CC(CC(=O)c1ccccc1)C(=O)O)c1ccccc1`, 3% (inactive); as for `O=C(O)c1ccc2c3c(ncnc13)-c1ccccc1C2=O`, 1% (inactive).
Turning to `Cc1cc(C)c(NC(=O)CSc2nc3c(c(=O)n2C)SC(C)C3)c(C)c1` (centres undefined), the inhibition was 0% (inactive).
The figure for `Cc1nn(-c2ccccc2)c(Cl)c1C1C(C#N)=C(N)OC2=C1C(=O)CC(C)(C)C2` (centres undefined) is 0% (inactive); for `Cc1ccc(NC(=O)C2CCCNC2=O)nc1` (centres undefined) it is 0% (inactive); for `CCN(CC)CCNC(=O)c1cc(S(C)(=O)=O)ccc1OC` it is 0% (inactive).
As for `C=C(C)Cn1c(CCCNC(=O)C(C)(C)C)nc2ccccc21`, the figure is 0% (inactive).
`CC1=C(C(=O)OC2CCCC2)C(c2ccc(C)o2)C2=C(CC(c3cccs3)CC2=O)N1` (centres undefined): the inhibition is 0% (inactive).
The figure for `Cn1c(=O)c2c(nc(NCCNC(=O)c3ccco3)n2Cc2ccccc2Cl)n(C)c1=O` is 0% (inactive); for `CCOC(=O)c1c(NC(=O)OC)sc(C(=O)N(C)C)c1C` it is 1% (inactive).
In the case of `CCOc1cc2[nH]c(=O)n(CCC(=O)NCCc3ccc(OC)c(OC)c3)c(=O)c2cc1OCC`, the inhibition was 1% (inactive).
As for `O=C(COC(=O)C1=COCCO1)Nc1ccccc1Oc1ccccc1`, the inhibition is 1% (inactive).
In the case of `Cc1nnc(NC(=O)CSc2nc3c(c(=O)n2C)SC(C)C3)s1` (centres undefined), the inhibition was 5% (inactive).
In the case of `O=C(NCc1nnc(SCC(=O)N2CCC(Cc3ccccc3)CC2)o1)c1ccccc1F`, the inhibition was 0% (inactive).
`CCC(C)OC(=O)C1=C(C)NC2=C(C(=O)C(C(=O)OC)C(C)C2)C1c1ccc(N(C)C)cc1` (centres undefined): the inhibition was 0% (inactive).
As for `CCOC(=O)c1cnc(SCC)[nH]c1=O`, the figure is 0% (inactive); as for `O=C(CSc1nc2ccccc2o1)N1CCN(C(=O)c2ccco2)CC1`, 0% (inactive).
The figure for `COc1ccccc1OC(=O)c1ccc(SC)cc1OC` is 2% (inactive); for `Cc1cc(NC(=O)NC(=O)c2cccc(OC(F)(F)C(F)F)c2)n[nH]1` it is 3% (inactive); for `Cc1ccc(-c2nn3c(C)nnc3s2)cc1N` it is 0% (inactive).
Take `Cc1cc(C)n2nc(SCC(=O)N(C)Cc3ccccc3)nc2n1`: the inhibition is 3% (inactive).
As for `CCOc1ccccc1N1C(=O)c2ccc(C(=O)Nc3cccnc3)cc2C1=O`, the figure is 4% (inactive).
As for `CCOc1ccc(CNC(=O)C2CCCN(S(C)(=O)=O)C2)cc1OC` (centres undefined), the figure is 0% (inactive).

The record behind these values is PubChem BioAssay.
